# Screening data (PubChem BioAssay)
# An excerpt weighted towards active compounds, which were near 3.7% of everything screened.
# Nrf2 ARE act – qHTS of Nrf2 Activators. AREc32 ARE-luciferase reporter (MCF7-derived line), luminescence, 24 h. Potency, µM (highest dose often 46.1 µM), without a hit: top-dose activation, most hits filed as activators. 410,000 tested, 0.31% active; further: potency means the concentration at half of the fitted maximal effect; % of control where 0% means no effect; nearly all actives have a fitted effect of over 65% in size
#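 Each well held 1000 AREc32 cells, which were incubated with compound for 24 hr at 37 deg C after overnight attachment, and ARE reporter activity was quantified by firefly luciferase luminescence.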
# Nrf2 block – Nrf2 qHTS screen for inhibitors; A549 ARE-Fluc reporter, luciferase luminescence, 18-24 h; 360,000 tested, 2.1% active; Potency, µM (doses to about 46 µM), without a hit: at the top dose activity change, negative = inhibition, usual class: inhibitors; further: potency means the concentration at half of the fitted maximal effect; on the % scale 0 is the no-effect control and ±100 the full control effect; nearly all actives have a fitted effect of over 60% in size
#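 Concentration-response testing used A549 ARE_Fluc cells at 5000 cells/well. Following an 18-24 h compound incubation, viability was read by fluorescence (Ex 405/Em 525) and luciferase output by luminescence.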
# A549 viability – Nrf2 qHTS screen for inhibitors: counterscreen for cytotoxicity | A549 ARE-Fluc cells, CellTiter-Fluor viability, 18-24 h | Potency, µM (top dose mostly 46 µM), for the others: at the top dose activity change, negative = cytotoxicity, actives largely listed as inhibitors | 390,000 tested, 0.16% active | AID 504648, 2011; further: potency means the concentration at half of the fitted maximal effect; on the % scale 0 is the no-effect control and ±100 the full control effect
#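 A549 ARE-Fluc cells in 5% FBS OPTI-MEM, 5000 cells/well, rested 2 h then exposed to compounds in concentration-response for 18-24 h at 37 °C. Viability by CellTiter-Fluor fluorescence (Ex 405/Em 525) after 30 min; luciferase luminescence (BugLite, 15 min, RT) read afterwards.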
# ClpP mod – qHTS Assay for Activators of ClpP. ATP-dependent Clp protease proteolytic subunit (Bacillus subtilis (strain 168)), P80244. purified B. subtilis ClpP, FRET peptide cleavage, 20 min. Potency, µM (top dose mostly 57.5 µM), for inactives: at the top dose activity change, negative = active. 340,000 tested, 1.9% active; active means well fitted falling curve with a large enough effect; inconclusive means small, poorly fitted or top-dose-only effect; inactive means no such curve, though single readings can be large or run the other way; further: potency means the concentration at half of the fitted maximal effect; the source files actives as falling curves though it sought activators and does not explain the sign; nearly all actives have a fitted effect of over 65% in size
# Target sequence (P80244 whole entry, looked up): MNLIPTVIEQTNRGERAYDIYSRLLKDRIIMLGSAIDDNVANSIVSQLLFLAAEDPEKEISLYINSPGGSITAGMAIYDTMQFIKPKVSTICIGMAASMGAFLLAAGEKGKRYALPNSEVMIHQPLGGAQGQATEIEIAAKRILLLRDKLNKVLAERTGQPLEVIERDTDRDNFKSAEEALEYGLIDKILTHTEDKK
#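 FRET quenching reversal measured ClpP activation: 10 microg/mL B. subtilis ClpP at pH 8 with the FRET-FV decapeptide, read at 430 nm after 320 nm excitation. The 20-min minus 0-min signal was scaled between DMSO/no-enzyme wells and ADEP (5.8 microM final).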
# TCR activator – Activators of T cell receptors: qHTS campaign | primary human leukocytes, anti-CD3, IL-2 HTRF, 48 h | Potency, µM (series often up to 9.22 µM), for the others: at the highest dose activation of IL-2 secretion, actives largely listed as activators | 330,000 tested, under 10 active; further: % of control where 0% means no effect
#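 48 hr co-incubation of compounds, a-CD3 beads and primary human leukocytes; IL-2 quantified homogeneously by HTRF with anti-IL-2 K and d2 conjugates.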
# miR-21 act – qHTS Assay for Modulators of miRNAs and/orActivators of miR-21. HeLa miR-21 FLuc reporter, luciferase, 48 h. Potency, µM (titrated, usually from 38.3 µM), inactives show at the top dose activity change, positive = activation, hits mostly activators. 340,000 tested, under 10 active. AID 2288, 2010;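 further: % of control where 0% means no effect; miR-21 action dims this reporter so a rising signal means less miR-21 action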
#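 Using DMEM plus 10% FBS, HeLa miR-21-FLuc cells are incubated with test compounds (final up to about 40uM) for 48 hours; firefly luciferase signal is then imaged following reagent-mediated lysis.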
# The depositor's hits bear a star; ? = inconclusive; . = not tested or not shown; [ ] = dose if it differs, or a comment. Unless noted, the call rests on the fitted dose curve; in most records, active means well fitted curve in the direction sought with a large enough effect; inconclusive means small, poorly fitted or top-dose-only effect, or another doubt; inactive means no such curve, though single readings can be large; an effect the other way counts as inactive or inconclusive.
SMILES,Nrf2 ARE act,Nrf2 block,A549 viability,ClpP mod,TCR activator,miR-21 act
COc1cc(/C=C2\CC/C(=C\c3cc(OC)c(OC)c(OC)c3)C2=O)cc(OC)c1OC,16.4%,-14.0%,-0.9%,.,-9.9%[46.1 µM],-4.8%
CCOC(=O)c1c(NC(=O)c2ccoc2C)sc(C)c1C,0.5%,-22.8%,-5.7%,8.91µM*,1.9%,0.2%
COc1ccc(NC(=O)/C(Cl)=C(/Cl)S(=O)Cc2ccccc2)cn1 (centres undefined),-2.4%,-117.0%,20.6µM*,0.6%,0.1%,?
CC1CCN(C2(O)C(=O)Nc3ccc(Cl)cc32)CC1 (centres undefined),0.0%,8.8%,-10.4%,12.6µM*,-3.9%,-0.3%
COC(=O)c1cc(=O)nc2sccn12,-0.2%,-10.1%,-16.9%,28.2µM*,-4.8%,-4.9%
CCOC(=O)C1=C(c2ccccc2)N=c2s/c(=C\c3cccc(O)c3)c(=O)n2C1c1cccs1 (centres undefined),-0.8%,25.9µM*,?,-16.3%,.,?
Cc1ccc(NC(=O)c2ccc(NC(=O)N3CCSc4ncccc43)cc2)c(Cl)c1,0.4%,-8.6%,-4.9%,28.2µM*,.,15.3%
COc1ccc(Cc2nc(-c3ccc(-n4cccc4)cc3)no2)cc1OC,21.3%,16.4µM*,1.6%,?,-1.2%,12.4%
O=C(NCc1ccccc1)C12CC3CC(CC(Br)(C3)C1)C2,-0.9%,7.6%,-0.6%,.,-0.5%,-1.5%
Cc1ccc(SCc2c(-c3ccccc3)nn(C)c2Cl)cc1,0.4%,-27.2%,14.1%,-3.1%,-3.6%,7.9%
CC(NC(=O)c1c2c(nc3ccccc13)C(=O)N(C1CCCCC1)C2)c1ccccc1 (centres undefined),0.2%,?,-21.3%,-20.9%,.,11.9%
Cc1cccc(C2NC(=O)c3ccccc3N2)c1 (centres undefined),10.3%,9.1%,-7.2%,28.2µM*,-5.3%,.
Cc1nn(CCO)c2nc(-c3cccs3)cc(C(F)(F)F)c12,3.1%,3.7%,10.6%,-6.0%,-3.0%[46.1 µM],-10.0%
CC(C)OC(=O)c1c(NC(=O)C2c3ccccc3Oc3ccccc32)sc2c1CCCC2,-0.4%,6.0%,-3.8%,?,.,-13.1%
CC(=O)Oc1ccc(-c2ccc(C(=O)Nc3cccc(S(=O)(=O)N4CCOCC4)c3)cc2)cc1,-0.7%,13µM*,?,.,0.6%,?
Cc1cccc(NC(=O)c2nc[nH]c2C(=O)NCCCNC(=O)c2[nH]cnc2C(=O)Nc2cccc(C)c2)c1,-0.6%,6.1%,5.3%,-2.7%,2.7%,.
O=C(CC(=O)c1ccccn1)c1ccccc1,7.94µM*,12.0%,-4.7%,-2.7%,-5.2%,.
COc1ccc(CCNC(=O)COc2ccc(S(=O)(=O)NC3CCCCC3)cc2Cl)cc1,0.2%,20.6µM*,?,0.4%,1.2%,12.2%
COc1ccc(CNC(=O)c2ccc(NC(=O)N3CCSc4ncccc43)cc2)cc1,-0.6%,1.4%,-0.4%,?,.,-9.6%
COc1ccc(-c2cc(C(=O)N3CCN(c4ccccc4F)CC3)c3ccccc3n2)c(OC)c1,-0.4%,?,-19.0%,28.2µM*,-5.2%,1.2%
Cc1ccc(C(=O)NCCC2=CCCCC2)cc1S(=O)(=O)N1CCOCC1,4.5%,?,0.0%,0.7%,-3.6%,.
CCOC(=O)c1c(C)nc2sc3c(=O)n(-c4ccc(C(C)=O)cc4)nnc3c2c1-c1ccc(Cl)cc1,0.0%,18.4µM*,?,2.5%,4.0%,-0.4%
CC(C)(C)OC(=O)NCCCCCNC(=O)c1nc[nH]c1C(=O)NCc1ccc(CNC(=O)OC(C)(C)C)cc1,-2.5%,13µM*,?,-11.9%,-7.4%,.
COc1ccc(-c2nn3c(-c4ccco4)nnc3s2)cc1OC,3.6%,?,-1.8%,-4.6%,-5.7%,-39.7%
C=CCn1c(=NC(=O)c2cc(Cl)sc2Cl)sc2cc(S(N)(=O)=O)ccc21,?,-16.5%,10.4%,?,-10.3%[46.1 µM],-2.7%
SMILES,Nrf2 ARE act,Nrf2 block,A549 viability,ClpP mod,TCR activator,miR-21 act
O=c1oc2cc(OCc3c(F)c(F)c(F)c(F)c3F)ccc2cc1-c1ccccn1,6.7%,7.2%,3.3%,15.8µM*,3.6%,-9.2%
CCCCNC(=O)c1cc2c(=O)n3cccc(C)c3nc2n(CCN2CCOCC2)c1=N,0.0%,7.7%,-4.3%,12.6µM*,-3.9%,-8.9%
CCCCNC(=O)CCCN1C(=O)CCn2nc(-c3cccn3C)cc21,-0.7%,.,10.1%,1.4%,.,-4.0%
COc1ccc(Cc2nc(-c3ccc(-n4cccc4)cc3)no2)cc1,-0.8%,?,7.0%,?,-0.2%[46.1 µM],-14.2%
Cc1cccc(NC(=O)c2nc[nH]c2C(=O)NCCCCCNC(=O)OC(C)(C)C)c1,-4.7%,20.6µM*,?,-0.2%,3.2%,.
Cc1ccc2ccc3cc(C(=O)N4CCN(c5ccccc5)CC4)nc3c2[nH]1,-3.3%,-81.4%,-8.1%,0.1%,.,?
C[C@H](NC(=O)N1CCn2c1nc1ccccc12)C(=O)NCc1ccc2c(c1)OCO2,0.0%,-18.2%,-16.0%,-1.6%,-2.2%,7.0%
CCOc1ccc(C(=O)Nc2ccccc2N2CCOCC2)cc1,0.1%,.,4.6%,-9.7%,-10.4%,-14.5%
COc1ccc(COC(=O)C2=C(C)NC(=O)NC2c2ccccc2)cc1 (centres undefined),8.3%,?,4.4%,1.2%,.,3.7%
CCOc1ccc(C(=O)Nc2ccc(OCc3cc(=O)n4cccc(C)c4n3)cc2)cc1,-0.7%,.,-8.6%,?,.,-2.0%
CCOC(=O)N1CCN(C(=S)NC(=O)c2ccc(F)c(F)c2)CC1,-0.6%,3.7%,-11.7%,28.2µM*,-1.5%,-2.2%
CCOc1ccc(C(=O)Nc2ccc(NC(=O)c3ccco3)c(Cl)c2)cc1Cl,0.1%,20.6µM*,?,-29.1%,-1.0%,-3.0%
Cc1ccc(S(=O)(=O)N(C)CCCN(C)c2nc(-c3cccs3)nc3ccccc23)cc1,.,-24.4%,-13.1%,?,.,.
O=C1CCCc2cc3c(cc21)CCCC3,-0.2%,1.4%,-0.3%,.,-3.5%,.
